SIRT5 block = inhibitors of human sirtuin-5 desuccinylase; 330,000 tested, 1.1% active; Purified SirT5, succinyl-peptide AMC, trypsin-coupled fluorescence; AID 652115; Q9NXA8; inhibition, % at 15 µM; in the data active = inhibition above about 15%
Target sequence (Q9NXA8 whole entry, looked up): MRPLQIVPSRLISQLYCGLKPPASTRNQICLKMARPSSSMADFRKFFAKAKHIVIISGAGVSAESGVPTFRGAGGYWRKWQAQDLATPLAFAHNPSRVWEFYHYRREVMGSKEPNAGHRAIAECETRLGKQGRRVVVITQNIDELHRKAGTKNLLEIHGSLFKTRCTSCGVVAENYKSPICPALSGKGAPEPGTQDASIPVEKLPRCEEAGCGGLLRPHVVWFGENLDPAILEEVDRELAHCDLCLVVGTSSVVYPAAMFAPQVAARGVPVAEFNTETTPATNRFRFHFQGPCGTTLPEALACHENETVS
INS-1E GSIS act = GLuc luminescence reporter in INS-1E cells, primary screen for activators of glucose-dependent secretion of insulin; activation, % at 16.6 µM; 370,000 tested, 0.61% active; INS-1E GLuc reporter insulin secretion, 2-3 h;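 active = lowest replicate activation of at least 40%, so every replicate reaches that level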
ERAP1 HTS inh = inhibitors of human ERAP1 aminopeptidase; inhibition, % at 10.7 µM; recombinant ERAP1, Leu-AMC fluorescence, 60 min; 340,000 tested, 0.15% active; Q9NZ08; AID 652197;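 active = mean replicate inhibition of at least 30%, or all replicates individually reaching that 30% level; inactive = mean below 30% and not every replicate reaching it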
FGF22 binding-1 = FGF22 (human) thermal shift binding; recombinant FGF22 thermal shift, SYPRO orange fluorescence; percent of sucrose octasulfate shift, DMSO zero; AID 651658; activity (Tm shift, normalised), % at 9.99 µM; 340,000 tested, 1.5% active; Q9HCT0;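 active = mean Tm shift, scaled 0 neutral to 100 positive control, at about 1.3% or above, every replicate too, limit read from the data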
Target sequence (Q9HCT0 whole entry, looked up): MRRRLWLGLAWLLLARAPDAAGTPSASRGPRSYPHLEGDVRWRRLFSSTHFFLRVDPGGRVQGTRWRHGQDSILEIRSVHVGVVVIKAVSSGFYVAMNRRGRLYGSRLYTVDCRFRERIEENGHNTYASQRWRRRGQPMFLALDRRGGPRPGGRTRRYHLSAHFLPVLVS
CASP6 VEID inh = blocks human caspase-6 cleavage activity; P55212; purified caspase-6, Z-VEID-R110 cleavage fluorescence; inhibition, % at 12.5 µM; 350,000 tested, 0.53% active;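 active = mean inhibition across replicates at least about 35%, with every replicate also reaching that limit, limit read from the data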
FGF22 binding-2 = binders of human FGF22 by thermal shift; shares compounds with FGF22 binding-1; recombinant FGF22 thermal shift, SYPRO orange fluorescence; thermal shift activity, °C (ΔTm) at 38 µM; 1,000 tested, 2% active;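 active = fitted rise in melting shift crosses a set limit at or below the top valid dose tested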
FGF22 TSA = binders of human FGF22 by thermal shift | shares compounds with FGF22 binding-1 | Thermal shift assay, SYPRO orange, melting temperature shift | Tm shift (activity), % at 38 µM | 50 tested, under 10 active | AID 743017;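 active = compounds whose fitted dose curve of melting temperature shift rises past a set threshold within the tested doses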
SYPRO no-protein = counter-screen for FGF22 binders: compound-only thermal shift, no protein. shares compounds with FGF22 binding-1. compound-only SYPRO orange thermal shift counter-screen. AC50, µM (highest dose often 38 µM). 1,000 tested, 2% active. AID 743019;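 active = rising signal whose fitted curve reaches the 0.54 level within the top valid dose, showing a melting point, actives reach about 13 µM in these data; inactive = the rest, including activity in the opposite direction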; note: value is where the raw curve crosses a fixed level and not half-maximal
Of the large screens only hits and unclear results are named; the others gave an inactive call (follow-up assays come after a bar, where shown); ! = not active in a repeat. A selection: hits, their analogues and other compounds. The true share with any hit is near 3.3%.

Nc1nonc1-n1nnc(C(=O)N/N=C/c2cccnc2)c1CSc1ccc(Cl)cc1	FGF22 binding-1 2.7 | FGF22 binding-2 inactive | SYPRO no-protein inactive
C[C@@H]1CN([C@@H](C)CO)C(=O)c2cccc(NC(=O)CCCCCC(=O)Nc3ccccc3N)c2O[C@H]1CN(C)S(=O)(=O)c1ccc(Cl)cc1	none
CNC[C@H]1Oc2ccc(NC(=O)Nc3ccc(OC)cc3)cc2C(=O)N([C@H](C)CO)C[C@@H]1C	FGF22 binding-1 1.4 (no result: INS-1E GSIS act) | FGF22 binding-2 inactive | SYPRO no-protein inactive
COc1ccc(-n2nnnc2/C=C\Nc2ccc(C)cc2)cc1	FGF22 binding-1 25 | FGF22 binding-2 inactive | SYPRO no-protein inactive
Nc1n[nH]c2ccccc12	none
CC(=O)Nc1ccc(/C(C)=N/Nc2nc(Nc3ccccc3)nc(N3CCOCC3)n2)cc1	FGF22 binding-1 1.6 | FGF22 binding-2 inactive | SYPRO no-protein inactive
Cc1ccccc1S(=O)(=O)NCC[C@@H]1CC[C@@H](NC(=O)Nc2cccc(Cl)c2)[C@@H](CO)O1	FGF22 binding-1 1.3 | FGF22 binding-2 inactive | SYPRO no-protein inactive
COc1cc(-c2nc(C)c(C(C)=O)n2O)ccc1OCC(=O)Nc1ccc(Cl)cc1	FGF22 binding-1 2.5 | FGF22 binding-2 inactive | SYPRO no-protein inactive
CC(C)NC(=O)Nc1ccc2c(c1)C(=O)N([C@H](C)CO)C[C@@H](C)[C@@H](CN(C)C(=O)Nc1ccccc1)OCCCC[C@@H](C)O2	FGF22 binding-1 2.6 | FGF22 binding-2 inactive | SYPRO no-protein inactive
O=C(COC(=O)c1ccc([N+](=O)[O-])o1)NCCc1ccccc1	none
COc1cccc(NC(=O)N(C)C[C@H]2Oc3cc(-c4ccccc4F)ccc3S(=O)(=O)N([C@H](C)CO)C[C@H]2C)c1	SIRT5 block 16, FGF22 binding-1 2.3 | FGF22 binding-2 inactive | SYPRO no-protein 11µM
CC(=O)Nc1ccc(S(=O)(=O)Nc2ccn(Cc3ccccc3Cl)n2)cc1	FGF22 binding-1 2.1 | FGF22 binding-2 inactive | SYPRO no-protein inactive
CNC[C@@H]1Oc2ccc(NS(=O)(=O)c3ccccc3)cc2CC(=O)N([C@H](C)CO)C[C@H]1C	none
C[C@@H]1CN([C@H](C)CO)C(=O)c2cc(NS(C)(=O)=O)ccc2O[C@@H](C)CCCCO[C@H]1CN(C)Cc1ccncc1	FGF22 binding-1 1.7 | FGF22 binding-2 inactive | SYPRO no-protein inactive
COc1ccc(NC(=O)N(C)C[C@H]2Oc3ccc(NS(=O)(=O)c4ccc(Cl)cc4)cc3C(=O)N([C@H](C)CO)C[C@H]2C)cc1	FGF22 binding-1 1.4 | FGF22 binding-2 inactive | SYPRO no-protein inactive
CC1=C([C@H](O)c2ccccc2)[C@H](CO)n2c(=O)n(-c3ccccc3)c(=O)n2C1	none (no result: INS-1E GSIS act)
O=C(CCN1CCCCC1)N[C@@H]1CC[C@H](CCNS(=O)(=O)c2ccc(F)cc2)O[C@H]1CO	FGF22 binding-1 1.7 | FGF22 binding-2 inactive | SYPRO no-protein inactive
Cc1nc2ccc(C(=O)N/N=C/c3ccccc3O)cc2[nH]1	FGF22 binding-1 1.5 | FGF22 binding-2 inactive | SYPRO no-protein inactive
COC(=O)C[C@H]1C[C@@H]2c3cc(NS(C)(=O)=O)ccc3O[C@@H]2[C@@H](CO)O1	none
C[C@@H]1CN([C@H](C)CO)C(=O)c2cc(NC(=O)Cc3cn(C)c4ccccc34)ccc2O[C@@H]1CN(C)Cc1ccc(Oc2ccccc2)cc1	none
COc1ccccc1NC(=O)N[C@@H]1CC[C@@H](CCn2cc(-c3ccccc3OC)nn2)O[C@@H]1CO	FGF22 binding-1 1.7 | FGF22 binding-2 inactive | SYPRO no-protein inactive
C[C@@H]1CN([C@@H](C)CO)C(=O)c2cc(NC(=O)Nc3cccc4ccccc34)ccc2O[C@H]1CN(C)Cc1ccc(C(F)(F)F)cc1	none
C/C=C/c1ccc([C@H]2[C@@H](CO)N3C(=O)CN(S(=O)(=O)c4ccccc4)C[C@H]23)cc1	none (no result: FGF22 binding-1)
COC(=O)CN1C(=O)N/C(=C/c2cc(Cl)c(OC)c(OC)c2)C1=O	none
COc1cc(NC(=O)c2cccnc2)c(Cl)cc1NC(=O)c1ccc(Cl)cc1	none (no result: SIRT5 block)
CCOc1ccc(C(=O)CCC(=O)Nc2ccc(C)cn2)cc1	FGF22 binding-1 14 | FGF22 binding-2 inactive | SYPRO no-protein inactive
C[C@@H]1CCCCO[C@H](CN(C)Cc2ccc(C(=O)Nc3ccccc3N)cc2)[C@H](C)CN([C@@H](C)CO)C(=O)c2cc(N(C)C)ccc2O1	none (no result: SIRT5 block, ERAP1 HTS inh, FGF22 binding-1, CASP6 VEID inh)
Cc1ccc(S(=O)(=O)N(C)C[C@@H]2OCCCC[C@H](C)Oc3ccc(NC(=O)CCCN(C)C)cc3C(=O)N([C@@H](C)CO)C[C@H]2C)cc1	none
CO[C@@H]1CC[C@@H]2CCOc3c(C#N)cccc3C(=O)N(C)C[C@H](c3ccccc3)CC(=O)N(C)C[C@H]1O2	none
C[C@H](CO)N1C[C@H](C)[C@@H](CN(C)CC2CC2)Oc2c(NC(=O)CCC(F)(F)F)cccc2C1=O	none (no result: SIRT5 block, ERAP1 HTS inh, FGF22 binding-1, CASP6 VEID inh)
CC(=O)c1c(C)nc(-c2ccc(OCC(=O)Nc3cccc(C)c3C)cc2)n1O	FGF22 binding-1 2.2 | FGF22 binding-2 inactive | SYPRO no-protein inactive
C[C@@H]1CN([C@@H](C)CO)C(=O)c2cc(NC(=O)Nc3ccccc3)ccc2O[C@@H]1CN(C)Cc1ccc(C(=O)O)cc1	none
Cc1cc(C(=O)Nc2cccc3c2O[C@@H](CN(C)C(=O)NC2CCCCC2)[C@@H](C)CN([C@H](C)CO)C3=O)n(C)n1	FGF22 binding-1 32 | FGF22 binding-2 inactive | SYPRO no-protein inactive
O=C(Nc1ccc(S(=O)(=O)N2CCCC2)cc1)c1ccccc1	FGF22 binding-1 1.6 | FGF22 binding-2 inactive | FGF22 TSA inactive | SYPRO no-protein inactive
CCC(CC)CN1CCC(CN2C(=O)C(=O)NC[C@@H]2CC(C)C)CC1	FGF22 binding-1 1.9 | SYPRO no-protein inactive
CCOc1ccc(NC(=O)Nc2ccc(NC(C)=O)cc2)cc1	none
Cn1cccc1/C=N/NC(=O)Cc1cccc2ccccc12	FGF22 binding-1 2.1 | FGF22 binding-2 inactive | SYPRO no-protein inactive
CC(Cc1ccccc1)C(=O)NCc1ccncc1 (stereo unspecified)	none (no result: INS-1E GSIS act)
C[C@@H]1CCCCO[C@@H](CN(C)S(=O)(=O)c2ccc(Cl)cc2)[C@H](C)CN([C@@H](C)CO)C(=O)c2cc(NC(=O)NC3CCCCC3)ccc2O1	none (no result: FGF22 binding-1)
Cc1ccc(S(=O)(=O)N2CC[C@H]3[C@H](CO)Nc4ccc(C#Cc5ccc(F)cc5)cc4[C@H]32)cc1	none
COc1ccc2c(c1OC)C(=O)O[C@@H]2[C@H]1c2c(cc3c(c2OC)OCO3)CCN1C	none
